Laboratory results: PubChem BioAssay (EPA / NIEHS)
Activity calls are given as the source filed them. The calls were made as follows: active = hit-call score of the fitted dose curve at least 0.9, where 1 is the maximum; inactive = score below 0.9.

Key:
[1] = read-out: Interleukin-1 alpha (IL1a), IL1A (gene 3552); assay: BSK_KF3CT_IL1a: BioMAP Diversity Plus: KF3CT Assay for Interleukin-1 alpha (IL1a) Biomarker Activity (AID 2283070); conditions: primary human keratinocytes with fibroblasts; actives raise or lower the signal
Procedure, shortened: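 Primary skin co-culture (keratinocytes, foreskin fibroblasts), 24 h exposure; ELISA for IL-1a; bidirectional curve fit vs DMSO.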

[2] = read-out: TIMP metallopeptidase inhibitor 2 (TIMP2), TIMP2 (gene 7077); assay: BSK_KF3CT_TIMP2: BioMAP Diversity Plus: KF3CT Assay for TIMP metallopeptidase inhibitor 2 (TIMP2) Biomarker Activity (AID 2283071); conditions: primary human keratinocytes with fibroblasts; actives raise or lower the signal
Procedure, shortened: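 Chemicals were dosed onto human skin primary co-cultures of keratinocytes and foreskin fibroblasts, and TIMP-2 was measured by ELISA after 24 hours. Activity in either direction was fitted relative to DMSO.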

[3] = read-out: Transforming growth factor beta 1 (TGFb1), TGFB1 (gene 7040); assay: BSK_KF3CT_TGFb1: BioMAP Diversity Plus: KF3CT Assay for Transforming growth factor beta 1 (TGFb1) Biomarker Activity (AID 2283072); conditions: primary human keratinocytes with fibroblasts; actives raise or lower the signal
Procedure, shortened: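 KF3CT co-culture (keratinocytes + fibroblasts), 24 h exposure → TGF-b1 ELISA → bidirectional fit, DMSO = baseline. Parallel SRB total-protein staining (0.1% SRB, 10% TCA fixation, 560 nm) for cytotoxicity.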

[4] = read-out: C-C motif chemokine 2 (Homo sapiens) (UniProt P13500); assay: BSK_KF3CT_MCP1: BioMAP Diversity Plus: KF3CT Assay for Monocyte Chemoattractant Protein 1 (MCP1/CCL2) Biomarker Activity (AID 2283073); conditions: primary human keratinocytes with fibroblasts; actives raise or lower the signal
Procedure, shortened: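 Biomarker MCP-1 is measured by ELISA in primary human keratinocytes co-cultured with foreskin fibroblasts, 24 h after chemical treatment; DMSO serves as the negative control and activity baseline.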

[5] = read-out: Matrix Metallopeptidase 9 (MMP9), MMP9 (gene 4318); assay: BSK_KF3CT_MMP9: BioMAP Diversity Plus: KF3CT Assay for Matrix Metallopeptidase 9 (MMP9) Biomarker Activity (AID 2283074); conditions: primary human keratinocytes with fibroblasts; actives raise or lower the signal
Procedure, shortened: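 ELISA read-out of MMP-9 at 24 h post-dosing in a co-culture of human skin keratinocytes and foreskin fibroblasts. Gain or loss of signal was fitted in both directions against DMSO.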

[6] = read-out: urokinase plasminogen activator (uPA), PLAU (gene 5328); assay: BSK_KF3CT_uPA: BioMAP Diversity Plus: KF3CT Assay for urokinase plasminogen activator (uPA) Biomarker Activity (AID 2283075); conditions: primary human keratinocytes with fibroblasts; actives raise or lower the signal
Procedure, shortened: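 Skin co-culture (keratinocytes + foreskin fibroblasts), human primary; 24 h post-dose; uPA by ELISA; gain/loss fit vs DMSO baseline.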

[7] = read-out: CD40, CD40 (gene 958); assay: BSK_LPS_CD40: BioMAP Diversity Plus: LPS Assay for CD40 Biomarker Activity (AID 2283076); conditions: primary human HUVEC with PBMC; actives raise or lower the signal
Procedure, shortened: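 Using a multiplexed primary human co-culture (umbilical vein endothelium plus PBMC), CD40 was read by ELISA 24 h after dosing, with cytotoxicity tracked by sulforhodamine B staining of parallel cultures and activity fitted bidirectionally versus DMSO.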

[8] = read-out: Interleukin-8 (IL8), CXCL8 (gene 3576); assay: BSK_LPS_IL8: BioMAP Diversity Plus: LPS Assay for Interleukin-8 (IL8) Biomarker Activity (AID 2283078); conditions: primary human HUVEC with PBMC; actives raise or lower the signal
Procedure, shortened: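 In this LPS system, chemical-treated human umbilical vein endothelium/PBMC co-cultures were harvested at 24 h for IL-8 ELISA.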

[9] = BSK_LPS_SRB: Viability Assessment in the BioMAP Diversity Plus: LPS Assay (AID 2283079); conditions: primary human HUVEC with PBMC;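 also: total protein by sulforhodamine B absorbance as a cytotoxicity measure; measured one day after compound addition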
Procedure, shortened: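 Cytotoxicity endpoint in human endothelial–PBMC co-culture: 24 h exposure, then SRB (0.1%) staining, 560 nm read.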

[10] = read-out: Interleukin-1 alpha (IL1a), IL1A (gene 3552); assay: BSK_LPS_IL1a: BioMAP Diversity Plus: LPS Assay for Interleukin-1 alpha (IL1a) Biomarker Activity (AID 2283080); conditions: primary human HUVEC with PBMC; actives raise or lower the signal
Procedure, shortened: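 Primary human HUVEC and PBMC co-culture stimulated with LPS is dosed and harvested at 24 h. Both increases and decreases in ELISA-measured IL-1a are scored relative to DMSO.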

[11] = read-out: Monocyte Chemoattractant Protein-1 (MCP1), CCL2 (gene 6347); assay: BSK_LPS_MCP1: BioMAP Diversity Plus: LPS Assay for Monocyte Chemoattractant Protein-1 (MCP1) Biomarker Activity (AID 2283081); conditions: primary human HUVEC with PBMC; actives raise or lower the signal
Procedure, shortened: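 Values derive from bidirectional fitting against DMSO of ELISA-measured MCP-1 in a human primary endothelial and mononuclear cell co-culture, 24 h after chemical addition under LPS activation.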

[12] = BSK_LPS_PGE2: BioMAP Diversity Plus: LPS Assay for Prostaglandin E2 (PGE2) Biomarker Activity (AID 2283082); conditions: primary human HUVEC with PBMC; actives raise or lower the signal;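 as to AC50: secreted prostaglandin E2 measured by ELISA in LPS-stimulated co-culture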
Procedure, shortened: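 Compounds were added to the LPS co-culture of endothelium and PBMC, and PGE2 was measured by ELISA after 24 h. Responses in either direction were fitted with DMSO as baseline.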

[13] = read-out: Macrophage colony-stimulating factor (MCSF), CSF1 (gene 1435); assay: BSK_LPS_MCSF: BioMAP Diversity Plus: LPS Assay for Macrophage colony-stimulating factor (MCSF) Biomarker Activity (AID 2283083); conditions: primary human HUVEC with PBMC; actives raise or lower the signal
Procedure, shortened: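 Bidirectional fit versus DMSO of ELISA-measured M-CSF in co-cultured human umbilical vein endothelial cells and PBMC, sampled 24 h after dosing.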

[14] = read-out: Tissue Factor, F3 (gene 2152); assay: BSK_LPS_TissueFactor: BioMAP Diversity Plus: LPS Assay for Tissue Factor Biomarker Activity (AID 2283084); conditions: primary human HUVEC with PBMC; actives raise or lower the signal
Procedure, shortened: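 Read-out: CD142 ELISA, 24 h. System: LPS-driven human endothelial/PBMC co-culture. Analysis: up- or down-signal fitted against DMSO.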

[15] = read-out: Tumor necrosis factor (Homo sapiens) (UniProt P01375); assay: BSK_LPS_TNFa: BioMAP Diversity Plus: LPS Assay for Tumour Necrosis Factor alpha (TNFa) Biomarker Activity (AID 2283085); conditions: primary human HUVEC with PBMC; actives raise or lower the signal;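 as to AC50: TNFa protein level quantified by ELISA in the co-culture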
Procedure, shortened: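 Cells (umbilical vein endothelium plus peripheral blood mononuclear cells) were dosed with chemical, incubated 24 h, then TNFa was quantified by ELISA; values derive from bidirectional fitting with DMSO as baseline.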

[16] = read-out: CD40, CD40 (gene 958); assay: BSK_SAg_CD40: BioMAP Diversity Plus: SAg Assay for CD40 Biomarker Activity (AID 2283088); conditions: primary human HUVEC with PBMC; actives raise or lower the signal
Procedure, shortened: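 Endpoint derived by fitting increases or decreases versus DMSO controls. CD40 is detected by fluorescence ELISA in a human vascular co-culture of endothelium and PBMC at 24 h.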

[17] = read-out: CD69, CD69 (gene 969); assay: BSK_SAg_CD69: BioMAP Diversity Plus: SAg Assay for CD69 Biomarker Activity (AID 2283089); conditions: primary human HUVEC with PBMC; actives raise or lower the signal
Procedure, shortened: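 Primary human vascular co-culture (umbilical vein endothelium with peripheral blood mononuclear cells) exposed to test chemical for 24 h. CD69 levels quantified by fluorescence ELISA; DMSO served as negative control for bidirectional fitting.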

[18] = read-out: E-selectin (Homo sapiens) (UniProt P16581); assay: BSK_LPS_Eselectin: BioMAP Diversity Plus: LPS Assay for Eselectin Biomarker Activity (AID 2283077); conditions: primary human HUVEC with PBMC; actives raise or lower the signal
Procedure, shortened: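 Dose chemical onto LPS-driven HUVEC/PBMC co-culture; after 24 h, run ELISA for E-selectin; fit up- and down-going responses relative to DMSO control.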

[19] = read-out: Vascular cell adhesion molecule 1 (VCAM1), VCAM1 (gene 7412); assay: BSK_LPS_VCAM1: BioMAP Diversity Plus: LPS Assay for Vascular cell adhesion molecule 1 (VCAM1) Biomarker Activity (AID 2283086); conditions: primary human HUVEC with PBMC; actives raise or lower the signal
Procedure, shortened: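 Cells are dosed in an LPS-stimulated endothelial/mononuclear co-culture and, after 24 h, VCAM-1 is quantified by ELISA. Activity in either direction is fitted relative to the DMSO negative control.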

[20] = read-out: CD38, CD38 (gene 952); assay: BSK_SAg_CD38: BioMAP Diversity Plus: SAg Assay for CD38 Biomarker Activity (AID 2283087); conditions: primary human HUVEC with PBMC; actives raise or lower the signal
Procedure, shortened: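 CD38 quantified by ELISA (fluorescence) in a superantigen-activated endothelial cell–PBMC co-culture at 24 h post-dose. Activity fitted in both directions relative to DMSO; parallel SRB and Alamar Blue cytotoxicity read-outs.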

Measured: AC50

Sequence of Tumor necrosis factor (Homo sapiens) (P01375 whole entry, looked up): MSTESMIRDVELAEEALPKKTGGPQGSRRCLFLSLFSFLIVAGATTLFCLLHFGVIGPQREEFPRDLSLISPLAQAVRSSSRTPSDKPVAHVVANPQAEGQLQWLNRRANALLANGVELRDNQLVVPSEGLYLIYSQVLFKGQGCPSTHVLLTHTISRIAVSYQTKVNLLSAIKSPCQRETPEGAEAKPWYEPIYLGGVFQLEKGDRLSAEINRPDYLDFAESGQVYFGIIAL
Sequence of E-selectin (Homo sapiens) (P16581 whole entry, looked up): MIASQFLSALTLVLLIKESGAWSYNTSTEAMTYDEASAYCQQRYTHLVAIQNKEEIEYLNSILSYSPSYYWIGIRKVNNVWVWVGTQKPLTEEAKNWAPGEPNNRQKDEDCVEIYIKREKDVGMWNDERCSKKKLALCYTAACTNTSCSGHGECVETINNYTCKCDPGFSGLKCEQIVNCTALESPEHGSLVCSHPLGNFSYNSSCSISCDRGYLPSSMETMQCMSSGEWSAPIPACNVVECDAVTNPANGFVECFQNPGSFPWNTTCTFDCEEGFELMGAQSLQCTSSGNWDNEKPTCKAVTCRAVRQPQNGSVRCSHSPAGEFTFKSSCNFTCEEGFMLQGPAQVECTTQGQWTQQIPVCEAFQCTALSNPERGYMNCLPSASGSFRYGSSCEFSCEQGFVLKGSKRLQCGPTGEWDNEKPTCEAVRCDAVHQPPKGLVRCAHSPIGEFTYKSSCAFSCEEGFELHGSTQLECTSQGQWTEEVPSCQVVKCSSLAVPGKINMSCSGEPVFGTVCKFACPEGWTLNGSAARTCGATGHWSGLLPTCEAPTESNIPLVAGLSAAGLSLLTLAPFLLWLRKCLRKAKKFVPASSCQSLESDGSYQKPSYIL

CCCCCCCCC(CO)CCCCCC (centres undefined)
inactive: [1] | [2] | [3] | [4] | [5] | [6] | [7] | [8] | [9] | [10] | [11] | [12] | [13] | [14] | [15] | [16] | [17]

CCNc1nc(NC(C)(C)C)nc(OC)n1
active: [12] 72.7 nM | [15] 5.59 µM
inactive: [1] | [3] | [4] | [5] | [6] | [7] | [18] | [8] | [9] | [10] | [11] | [13] | [14] | [19] | [20] | [16] | [17]

Cc1ccc([N+](=O)[O-])cc1N
inactive: [1] | [2] | [3] | [4] | [5] | [6] | [7] | [8] | [9] | [10] | [11] | [12] | [13] | [14] | [15] | [16] | [17]

Clc1cc(Cl)c(Cl)c(Cl)c1Cl
active: [2] 20 µM | [10] 16.2 µM
inactive: [1] | [3] | [4] | [5] | [6] | [7] | [8] | [9] | [11] | [12] | [13] | [14] | [15] | [16] | [17]

CCCCCC1=CCCC1=O
inactive: [1] | [3] | [4] | [5] | [6] | [7] | [18] | [8] | [9] | [10] | [11] | [12] | [13] | [14] | [15] | [20] | [16] | [17]

CCOC(=O)C1=NOC(c2ccccc2)(c2ccccc2)C1
inactive: [1] | [4] | [5] | [6] | [7] | [18] | [8] | [9] | [10] | [11] | [12] | [13] | [14] | [15] | [19] | [16] | [17]
active: [3] 113 nM

CC(c1cc(C(C)(C)C)cc(C(C)(C)C)c1O)c1cc(C(C)(C)C)cc(C(C)(C)C)c1O
inactive: [1] | [3] | [4] | [5] | [6] | [7] | [18] | [8] | [9] | [10] | [11] | [12] | [13] | [14] | [15] | [20] | [16] | [17]
